TDP1 cell CPT – DT40-hTDP1 cell growth loss with CPT; chicken DT40 Tdp1-/-;hTDP1 cells + 20 nM CPT, ATP luminescence, 48 h; Potency, µM (titrated, usually from 46.2 µM), for the others: top-dose activity change, negative = growth inhibition, usual class: inhibitors; hit rate 12% among 420,000; AID 686979; further: nearly all actives have a fitted effect of over 55% in size
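Cell growth measured by CellTiter-Glo luminescence after a minimum 48 h, 37 C compound exposure with 20 nM CPT in Tdp1-knockout DT40 cells stably expressing hTDP1, seeded 400/well; qHTS titration format.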
ALOX12 inh – blocks human arachidonate 12S-lipoxygenase | purified 12hLO, xylenol orange hydroperoxide absorbance | AID 1671190 | hit rate 1.1% among 580,000 | Potency, µM (highest dose often 108 µM), for the others: at the highest dose activity change, negative = inhibition, most hits filed as inhibitors
Target sequence (P18054 whole entry, looked up): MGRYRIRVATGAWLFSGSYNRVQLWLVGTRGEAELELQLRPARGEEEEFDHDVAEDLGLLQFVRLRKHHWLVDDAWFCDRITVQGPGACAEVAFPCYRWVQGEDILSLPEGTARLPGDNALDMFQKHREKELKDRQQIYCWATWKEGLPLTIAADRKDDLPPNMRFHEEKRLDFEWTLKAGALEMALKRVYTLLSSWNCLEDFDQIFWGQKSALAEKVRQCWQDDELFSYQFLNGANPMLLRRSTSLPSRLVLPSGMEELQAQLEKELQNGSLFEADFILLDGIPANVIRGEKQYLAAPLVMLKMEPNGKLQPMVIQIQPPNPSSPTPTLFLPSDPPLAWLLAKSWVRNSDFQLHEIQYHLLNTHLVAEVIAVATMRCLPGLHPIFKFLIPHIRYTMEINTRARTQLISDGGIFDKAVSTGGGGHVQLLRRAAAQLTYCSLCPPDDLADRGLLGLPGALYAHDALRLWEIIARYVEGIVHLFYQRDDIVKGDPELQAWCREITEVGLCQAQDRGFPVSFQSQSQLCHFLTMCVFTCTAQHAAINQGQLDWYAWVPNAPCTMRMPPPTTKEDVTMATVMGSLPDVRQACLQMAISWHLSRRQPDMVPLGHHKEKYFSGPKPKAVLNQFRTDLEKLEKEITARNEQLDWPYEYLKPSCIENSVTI
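Purified human 12hLO (150 nM final) in 25 mM Hepes, 0.01% Triton X-100, pH 7.0 was preincubated 15 min at room temperature with compound. Then 40 uM arachidonic acid was added, 30 min. Hydroperoxide was read by Fe-XO absorbance ratio 573/405 nm.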
ELG1 repair inh – ELG1-dependent DNA repair inhibition | hit rate 2.3% among 330,000 | HEK293T ELG1-luciferase reporter, luminescence, 16 h; DNA damage induced by 5-fluorouridine | Potency, µM (titrated, usually from 46.1 µM), for the others: at the top dose activity change, negative = inhibition, usual class: inhibitors; further: nearly all actives have a fitted effect of over 55% in size
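Luminescence from the luciferase reporter, measured 30 min after ONE-Glo reagent at room temperature, was the read-out. Beforehand, 2,000 cells per well were exposed for 16 hr at 37 °C to 5-fluorouridine together with compound or vehicle.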
VP16 counter – Gal4-VP16 reporter inhibition counter-screen; Drosophila S2 Gal4-VP16 UAS-luciferase, luminescence, 20 h; Potency, µM (titrated, usually from 53.6 µM), inactives show at the highest dose activity, negative = inhibition, most hits filed as inhibitors; hit rate 3.5% among 310,000;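 further: Gal4-VP16 expression switched on by copper sulfate through the metallothionein promoter; nearly all actives have a fitted effect of over 50% in size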
TDP1 cell noCPT – qHTS for Inhibitors of human tyrosyl-DNA phosphodiesterase 1 (TDP1): qHTS in cells in absence of CPT. DT40 Tdp1-/- hTDP1 cells, no CPT, ATP luminescence, 48 h. Potency, µM (top dose mostly 46.2 µM), for inactives: at the highest dose activity change, negative = growth inhibition, actives largely listed as inhibitors. hit rate 15% among 420,000. AID 686978, 2013; further: nearly all actives have a fitted effect of over 55% in size
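No-CPT arm: Tdp1-/-;hTDP1 DT40 cells (400/well) plus compounds, incubated ≥48 hr at 37 °C. Readout CellTiter-Glo luminescence.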
RORgamma inh – ROR gamma (mouse) transcription inhibition; P51450; Drosophila S2 Gal4-RORgamma UAS-luciferase reporter, 20 h; Potency, µM (series often up to 53.6 µM), inactives show top-dose activity change, negative = inhibition, most hits filed as inhibitors; hit rate 5.4% among 310,000; further: nearly all actives have a fitted effect of over 60% in size
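Drosophila S2 cells stably expressing Gal4-DBD/mouse RORγ fusion under metallothionein promoter plus UAS-luciferase; compound 1 h, then 700 uM CuSO4 induction for 20 h at ambient temperature; inhibition read as reduced luminescence.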
* marks the source's active call; other numbers are inactive results; ? = inconclusive; . = no result given; ! = not confirmed by another sample; [ ] = remark or other dose. This is a sample that favours compounds with a hit; in the whole collection about 15% have one here. The call rests on the fitted dose curve; in most records, active means well fitted curve in the direction sought with a large enough effect; inconclusive means small, poorly fitted or top-dose-only effect, or another doubt; inactive means no such curve, though single readings can be large; an effect the other way counts as inactive or inconclusive. On the % scale 0 is the no-effect control and ±100 the full control effect; potency means the concentration at half of the fitted maximal effect.

SMILES	TDP1 cell CPT	ALOX12 inh	ELG1 repair inh	VP16 counter	TDP1 cell noCPT	RORgamma inh
CCCCOc1ccccc1C1C(C(=O)OC)=C(C)N(C)C(C)=C1C(=O)OC	?	-17%	-20%	-20%	23µM*	?
COc1ccc(-c2cc(N3CCC(NC(=O)c4ccc(Cl)cc4OC)CC3)n[nH]2)cc1	.	-2%	.	.	.	.
CCOc1ccc(CCNC(=O)Cn2ccc3cc(S(=O)(=O)N4CCCC4)ccc32)cc1	?	31%	-7%	0%	?	21%
CC1CCC(NCCNC(=O)c2ccco2)CC1 (stereo not drawn)	17%	2.8µM*	1%	-4%	12%	0%
c1cc(-c2ccn[nH]2)ccn1	.	16%	.	.	.	.
O=C(Nc1ccc(C(=O)N2CCC(O)(c3ccc(Cl)c(C(F)(F)F)c3)CC2)cc1)c1ccc(Br)o1	?	?	?	.	18µM*	.
COC(=O)C1=C(C)N(Cc2cccnc2)C(=O)/C1=C\c1sccc1C	-23%	-23%	21µM*	5%	-22%	-3%
OCCNCc1cc(Br)ccc1OCc1ccc(Cl)cc1Cl	18µM*	-20%	-26%	-4%	9.2µM*	0%
COC(=O)c1ccc2c(c1)sc(=NC(=O)CCS(=O)(=O)c1ccccc1)n2C	?	-23%	-25%	.	?	.
COc1ccc(CNCc2cc(C)c(OC)cc2C)c(OC)c1	15µM*	?	?	0%	12µM*	-13%
COc1ccc(C2(C(=O)NC3CCCc4c3[nH]c3ccccc43)CCOCC2)cc1 (stereo not drawn)	.	35µM*	.	.	.	.
Cc1cccc(CN2CCN(Cc3nc(-c4cccs4)oc3C)CC2CCO)n1 (stereo not drawn)	.	30%	.	.	.	.
Cc1ccc(-c2cc(NC=O)c3ncc(-c4cnn(C)c4)n3c2)cc1	4.1µM*	?	.	.	3.7µM*	.
CCn1ccc2cc(S(=O)(=O)N3CCC(C(=O)NCCCOC(C)C)CC3)ccc21	.	5%	.	.	.	.
CCOC(=O)[C@]12CCC=C1N(Cc1ccc(Cl)cc1Cl)C(=O)[C@H](CC(=O)NCc1ccccc1)C2	?	-7%	.	.	23µM*	.
Cc1ccc2c(CSc3nncs3)cc(=O)oc2c1C	.	-2%	.	.	.	.
COc1ccc(OCc2nn3c(-c4ccco4)nnc3s2)cc1	?	4%	-9%	-6%	?	?
CCn1cnc2c1c(=O)n(CC(=O)Nc1ccc(C(N)=O)cc1)c(=O)n2Cc1ccccc1	-3%	3%	6.5µM*	-1%	-13%	-10%
C=CCNC(=S)/N=c1/ccccn1C	11%	?	13%	-3%	1%	-14%
CCCc1c(-c2cccc(F)c2)ncn1CCc1ccccc1OC	?	-21%	.	.	15µM*	.
CCc1nc2c(OCC3CCCCC3)cccn2c1N(C)C(=O)c1ccccc1F	?	-1%	.	.	16µM*	.
Cc1ccc(C(=O)CSc2nc3ccccc3c(=O)[nH]2)cc1C	?	?	19%	-6%	?	32%
COc1cc2nc(Nc3cccc(C)c3)nc(N)c2cc1OC	12µM*	-24%	.	.	3.3µM*	.
Cc1ccc(S(=O)(=O)N2CCN(Cc3cc(=O)n4ccccc4n3)CC2)c(C)c1	?	-10%	7.3µM*	.	-2%	.
CCc1cnc2c(c1SCc1ccccc1C)c(=O)n(C)c(=O)n2C	-25%	-17%	.	.	?	.
SMILES	TDP1 cell CPT	ALOX12 inh	ELG1 repair inh	VP16 counter	TDP1 cell noCPT	RORgamma inh
CCc1ccc(-n2nc3ccc(NC(=O)c4ccc5c(c4)OCO5)cc3n2)cc1	21µM*	-15%	?	9%	?	8%
CCOC(=O)c1noc2ncnc(N3CCN(c4cccc(C(F)(F)F)c4)CC3)c12	16µM*	-2%	.	.	13µM*	.
CC(=O)Nc1ccc(N=Cc2c(O)c(C(=O)Nc3ccccc3)cc3ccccc23)cc1	?	-24%	?	-4%	16µM*	4%
COc1ccc(C)cc1Nc1n[n+](-c2ccccc2)c(-c2cc(OC)c(OC)cc2Br)s1	23µM*	40µM*	-1%	?	16µM*	10µM*
Cn1c(=O)[nH]c(=O)c2[nH]c(N(Cc3ccccc3)Cc3ccccc3)nc21	?	0%	?	3%	15µM*	-26%
COc1ccc(B(O)O)c(CN2CCN(C(=O)OC(C)(C)C)CC2)c1	4%	-8%	.	.	1%	.
CCS(=O)(=O)C1=NN2C(=N)/C(=C\c3ccc(OCCOc4cccc(OC)c4)c(OC)c3)C(=O)N=C2S1	-17%	?	3%	-24%	15%	11%
c1ccc(Cn2nnc3c(NCCN4CCOCC4)ncnc32)cc1	-2%	-4%	0%	0%	-14%	?
c1ccc(C(Cc2nc(-c3ccccn3)no2)c2ccccc2)cc1	?	172%	?	?	16µM*	?
COC(=O)c1sc(NC(=S)NC(=O)c2ccc(F)cc2)nc1C	.	3%	-12%	-5%[10 µM]	.	0%
CCn1cnc2c1c(=O)n(CC(=O)Nc1ccc(C)c(F)c1)c(=O)n2Cc1ccccc1	.	-75%	.	.	.	.
COc1cccc(/C=C/C(=O)Oc2ccc(Br)cc2)c1	.	-23%	.	.	.	.
O=C(c1csc2ccccc12)N1CCCCCC1	21µM*	3%	-16%	-7%	18µM*	?
COc1ccc(C2=NS(=O)(=O)N(C)C(C(=O)NCc3cccs3)=C2)cc1OC	15µM*	17%	?	-5%	?	13%
Cc1ccc(NS(=O)(=O)c2ccc(C(=O)NCCCN3CCCC3=O)cc2)cc1	?	0%	0%	.	?	.
O=C(Nc1cccc(S(=O)(=O)Nc2ccc(Cl)cc2)c1)c1ccc(Cl)nc1	2.3µM*	?	?	3.2µM*	0.65µM*	?
COc1ccccc1-c1nc(N(C)C)c2ccccc2n1	?	32µM*	.	?	?	-16%
Cc1ccc(Sc2sc(=O)n(C)c2S(=O)(=O)c2ccc(C)cc2)cc1	?	-5%	-13%	-4%	21µM*	2%
Cc1cccc2cc3c(N)c(C#N)sc3nc12	-30%	?	13%	-2%	?	-31%
